This is an account of results in the supplement of paper PMC6411743.

± gives the standard deviation of the averaged measurements. The full data set covers some 5,400 targets. This sample favours those with the largest changes.

For this test, the target named is T1, UniProt Q92796-3|Q5JUW8|Q92796.
T1 sequence (whole entry): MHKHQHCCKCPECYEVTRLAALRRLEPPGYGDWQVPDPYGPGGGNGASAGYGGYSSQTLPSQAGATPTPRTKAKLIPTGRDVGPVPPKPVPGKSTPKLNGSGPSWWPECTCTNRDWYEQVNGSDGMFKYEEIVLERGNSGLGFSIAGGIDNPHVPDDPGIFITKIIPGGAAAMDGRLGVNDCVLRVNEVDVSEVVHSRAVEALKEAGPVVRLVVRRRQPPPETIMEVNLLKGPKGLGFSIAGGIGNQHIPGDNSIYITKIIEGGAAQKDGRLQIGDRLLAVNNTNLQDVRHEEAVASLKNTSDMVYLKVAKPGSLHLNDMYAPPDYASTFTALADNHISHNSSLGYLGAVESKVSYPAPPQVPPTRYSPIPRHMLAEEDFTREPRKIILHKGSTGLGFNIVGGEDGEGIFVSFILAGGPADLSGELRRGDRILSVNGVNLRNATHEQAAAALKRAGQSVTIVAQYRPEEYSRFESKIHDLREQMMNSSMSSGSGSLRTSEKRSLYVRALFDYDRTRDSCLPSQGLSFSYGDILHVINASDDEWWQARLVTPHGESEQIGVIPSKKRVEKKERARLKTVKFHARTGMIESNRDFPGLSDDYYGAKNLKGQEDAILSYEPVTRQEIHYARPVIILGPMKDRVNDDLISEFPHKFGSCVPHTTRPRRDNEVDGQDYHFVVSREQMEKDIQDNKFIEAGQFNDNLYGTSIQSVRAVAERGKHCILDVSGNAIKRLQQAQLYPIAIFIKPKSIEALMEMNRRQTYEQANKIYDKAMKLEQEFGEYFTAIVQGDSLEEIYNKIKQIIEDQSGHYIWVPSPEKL
Briefly: NP40-soluble protein abundance relative to vehicle (solubility fold change) (ratio); higher = more soluble protein in presence of GTP. The gist of the method:
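Across three independent experiments, values are fold changes against the detergent-processed vehicle for each replicate, based on vsn-normalised intensities. The samples were Jurkat crude lysate treated with eight concentrations (0.1 to 10 mM) for 10 min at room temperature and then 3 min at 37 °C. Lysate was solubilised with 0.8% NP40 and benzonase, ultracentrifuged, and the supernatant analysed by TMT-labelled LC-MS/MS.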

Take `Nc1nc2c(ncn2[C@@H]2O[C@H](COP(=O)(O)OP(=O)(O)OP(=O)(O)O)[C@@H](O)[C@H]2O)c(=O)[nH]1` [guanosine triphosphate]: the NP40-soluble protein abundance reads like this: (concentration: 0.1mM) 1.15 ± 0.034; (concentration: 0.5mM) 1.17 ± 0.023; (concentration: 1mM) 1.17 ± 0.037; (concentration: 2mM) 1.17 ± 0.038; (concentration: 4mM) 1.13 ± 0.03; (concentration: 6mM) 1.12 ± 0.07. Further, the NP40-soluble protein abundance runs as follows: (concentration: 8mM) 1.18 ± 0.018; (concentration: 10mM) 1.14 ± 0.037.
